The list shows a part of the results. Unmarked numbers belong to inactive results. Active and inactive are the calls of the source.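 The calls were made as follows: active = inhibition reaching a set limit in any replicate at 20 µM, the limit being 80% of the first screen's; inactive = the rest.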
Biological target: DNA dC->dU-editing enzyme APOBEC-3G (Homo sapiens) (UniProt Q9HC16)
Test: APOBEC3G deaminase inhibitor retest, confirmation, biochemical, fluorescence, single-stranded DNA substrate, single concentration (AID 493152)
Conditions: recombinant A3G ssDNA deaminase, UDG/FAM-TAMRA fluorescence; at 20 µM; active compounds read high

DNA dC->dU-editing enzyme APOBEC-3G (Homo sapiens), sequence (Q9HC16 whole entry, looked up): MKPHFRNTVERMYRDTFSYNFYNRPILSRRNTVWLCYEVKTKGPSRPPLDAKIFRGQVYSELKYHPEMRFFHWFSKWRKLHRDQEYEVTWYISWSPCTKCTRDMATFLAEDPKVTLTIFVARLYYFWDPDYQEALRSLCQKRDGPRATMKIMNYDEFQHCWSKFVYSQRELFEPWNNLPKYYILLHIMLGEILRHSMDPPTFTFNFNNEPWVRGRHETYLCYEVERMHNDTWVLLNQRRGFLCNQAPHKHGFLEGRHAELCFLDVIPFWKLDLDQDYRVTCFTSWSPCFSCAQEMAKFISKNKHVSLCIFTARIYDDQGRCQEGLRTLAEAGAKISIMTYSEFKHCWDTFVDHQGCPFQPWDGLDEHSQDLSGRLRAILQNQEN

Row | Structure (SMILES) | inhibition
1 | CC(=O)N(C1=C(Cl)C(=O)c2ccccc2C1=O)c1ccc(C(=O)O)cc1 | 99.2% (active)
2 | CC(=O)N1CC[n+]2c(-c3ccc([N+](=O)[O-])cc3)csc21 | 50.5% (active)
3 | Cc1cc(-c2n[nH]c(=S)n2-c2ccc(C)c(C)c2)no1 | 74.9% (active)
4 | CC(C)(C)c1nnc(NC(=O)C2c3ccccc3Oc3ccccc32)s1 | 31.2% (active)
5 | S=c1[nH]nc(-c2ccncc2)n1/N=C/c1ccccc1Cl | 95.7% (active)
6 | COc1ccc(OCc2n[nH]c(=S)n2N)cc1 | 56.2% (active)
7 | Cc1ccc(NC(=O)c2sc3nc(N)c(C#N)cc3c2N)cc1 | -7.68%
8 | COCc1c(N)c(C)nc(Cl)c1C#N | 84.5% (active)
9 | S=c1[nH]nc(-c2cc(-c3ccccc3)n[nH]2)n1/N=C/c1c2ccccc2cc2ccccc12 | 8.05%
10 | CCc1c(C)[nH]c(=S)c(C#N)c1C | 89.2% (active)
11 | Cc1cc(C)c2c(-c3ccc(F)cc3)c(C#N)c(=O)n(C)c2n1 | -1.37%
12 | S=c1[nH]nc(-c2ccc(Cl)cc2)n1CC1CCCO1 (centres undefined) | 55.9% (active)
13 | O=c1[nH]c2ccccc2n2c(-c3ccccc3)nnc12 | 26% (active)
14 | Cc1ccc(S(=O)(=O)N(C)CC(=O)NCCc2c[nH]c3ccccc23)cc1 | 4.16%
15 | COc1cccc(C(=O)CC(=O)C(=O)Nc2ccc([N+](=O)[O-])cc2C)c1 | 2.17%
16 | Cc1ccc(C(=O)c2c(NC(=O)c3ccccc3)sc(C)c2C)cc1 | 24.2% (active)
17 | CCOc1ccc(NC(=O)c2ccc(NC(=O)COC(=O)c3ccc(NC(=O)CC#N)cc3)cc2)cc1 | 51.5% (active)
18 | CC1=C/C(=N\OS(=O)(=O)c2ccccc2)C=CC1=O | 63.8% (active)
19 | O=C1CC(Sc2ncn[nH]2)C(=O)N1c1ccccc1 (centres undefined) | 40.4% (active)
20 | COC(=O)c1cccc(-n2[nH]nnc2=S)c1 | -14.5%
21 | Fc1ccccc1/C=N/n1c(-c2cccnc2)n[nH]c1=S | 84.9% (active)
22 | O=C(Cn1cnc([N+](=O)[O-])n1)NCCc1ccccc1 | 11.3% (active)
23 | Cc1cccc(-n2c(N)c(C(=O)N3CCN(C)CC3)sc2=S)c1 | 77.7% (active)
24 | S=c1[nH]nc(-c2ccco2)n1/N=C/c1ccccc1 | -3.73% (active)

Source: PubChem BioAssay AID493152 (Sanford-Burnham Center for Chemical Genomics, 2011)
